Compound activity deposited in PubChem BioAssay by The Scripps Research Institute Molecular Screening Center.
An excerpt weighted towards active compounds, which were near 2.3% of everything screened.
CHO-K1 Ca antag = nonselective inhibitor or artifact in parental CHO-K1 cells. ATP-induced calcium, Fluo-8 fluorescence. inhibition, % at 3 µM. hit rate 0.6% among 360,000. AID 602250;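 active means inhibition above a per-plate cutoff, the plate's mean sample inhibition plus 3 SD, cut at about 24% in these data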;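 further: 0% = DMSO plus EC80 ATP and 100% = DMSO alone without ATP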
CHRM1 antagonist = antagonists of human M1 muscarinic receptor; P11229; CHO-K1 hM1, Fluo-8 calcium fluorescence, ACh EC80 antagonist; inhibition, % at 3 µM; hit rate 1.3% among 360,000; AID 588852;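 active means percent inhibition above its own plate's cutoff, namely the mean of that plate's compound wells plus 3 SD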;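 further: peak over basal fluorescence ratio during 140 s after agonist addition; 0% = ACh EC80 plus DMSO and 100% = DMSO alone without agonist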
Target sequence (P11229 whole entry, looked up): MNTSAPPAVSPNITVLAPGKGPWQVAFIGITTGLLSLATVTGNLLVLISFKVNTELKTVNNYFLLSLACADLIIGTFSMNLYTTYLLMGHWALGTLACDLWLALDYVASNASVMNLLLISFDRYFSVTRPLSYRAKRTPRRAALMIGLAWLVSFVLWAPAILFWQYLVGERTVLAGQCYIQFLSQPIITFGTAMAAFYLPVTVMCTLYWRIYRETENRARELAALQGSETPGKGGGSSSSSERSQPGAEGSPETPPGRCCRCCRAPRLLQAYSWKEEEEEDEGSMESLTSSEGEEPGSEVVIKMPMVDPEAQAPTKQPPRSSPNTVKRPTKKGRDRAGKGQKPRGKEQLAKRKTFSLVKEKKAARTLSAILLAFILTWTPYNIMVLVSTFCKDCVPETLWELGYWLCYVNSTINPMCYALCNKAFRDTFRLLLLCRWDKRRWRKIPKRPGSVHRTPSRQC
M1 ag parental = M1 agonist counterscreen hit in parental CHO-K1 cells | Fluo-8 calcium fluorescence; scaled to maximal ATP response, vehicle zero | activation, % at 3 µM | hit rate 0.48% among 360,000; in the data active means activation above about 15%;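 further: untransfected CHO-K1 host cells lacking M1 receptor as counterscreen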
CHRM1 agonist = activates human CHRM1 receptor; CHO-K1 hM1, Fluo-8 calcium fluorescence, agonist mode; 0% DMSO, 100% acetylcholine EC100; activation, % at 3 µM; hit rate 0.33% among 360,000; AID 588814;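 active means activation above the run's mean compound activation plus 3 SD, cut at about 16% in these data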;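 further: peak over basal fluorescence ratio within a 140 s kinetic read after compound addition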
M1 PAM parental = counter-screen for M1 PAMs: effect in parental CHO-K1 cells | ATP EC20, Fluo-8 calcium fluorescence; 0% at ATP EC20, 100% at ATP max | activation, % at 3 µM | hit rate 0.02% among 360,000;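 active means activation above the run cutoff, the mean activation of all test compounds plus 3 SD, cut at about 40% in these data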;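 further: peak over basal fluorescence ratio in a 140 s read after ATP addition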
CHRM1 PAM = positive allosteric modulators of human M1 muscarinic receptor; P11229; CHO-K1 hM1, Fluo-8 calcium fluorescence, ACh EC20; 0% = ACh EC20, 100% = maximal ACh; activation, % at 3 µM; hit rate 0.088% among 360,000; AID 588819; in the data active means activation above about 19%, passing the limit was not always enough
Numbers without * were called inactive; . = no result shown.

SMILES	CHO-K1 Ca antag	CHRM1 antagonist	M1 ag parental	CHRM1 agonist	M1 PAM parental	CHRM1 PAM
CC(=O)Oc1ccc2c(c1)Oc1cc(OC(C)=O)ccc1C21OC(=O)c2ccccc21	101.5*	102.5*	824.0*	973.8*	-11.8	-29.1
C[C@H](NC(=O)c1cccc([N+](=O)[O-])c1)C(=O)OCC(=O)c1ccccc1Br	2.4	2.1	2.7	-2.1	-2.8	3.1
Cc1cc(-c2nc(C)c(-c3nnc(SCC(=O)Nc4ccc(Cl)cc4)n3C)s2)no1	-3.1	-6.9	0.2	-3.1	7.2	7.2
CN1CCN(CCC=C2c3ccccc3Sc3ccc(S(=O)(=O)N(C)C)cc32)CC1	-2.7	-13.0	2.2	-3.4	-3.0	-8.9
Cc1ccc(OCCN2CCN(c3ncnc4sc(C)c(C)c34)CC2)cc1	16.4	17.3*	6.7	-3.7	13.0	-10.9
COc1ccc(OC)c(-n2c(SCC(=O)NCC3CCCO3)nc3ccccc3c2=O)c1 (centres undefined)	1.3	16.8	0.1	-4.0	7.6	-7.8
CSc1ccc(S(=O)(=O)NCC(=O)OCC(=O)N(C)CC(=O)Nc2ccc(F)cc2)cc1[N+](=O)[O-]	-8.2	4.0	1.5	-4.8	13.7	4.1
COc1ccc(NS(=O)(=O)c2ccc(C(=O)N(C)Cc3ccc(C)o3)cc2)cc1	-3.9	-1.5	13.3	19.9*	2.2	3.6
CCOC(=O)C1CCN(Cc2ccc(OCc3ccccc3)cc2)CC1	-6.6	49.3*	1.9	-7.8	18.7	-29.2
CCOc1ccc(N2CC(C(=O)Nc3nnc(CC)s3)CC2=O)cc1 (centres undefined)	-3.6	0.8	-0.6	-3.7	16.6	28.4*
COC(=O)c1cc(=O)nc(NN=Cc2ccc(OC)cc2)s1	23.9*	18.7	-0.1	-3.5	-8.6	-5.4
COc1ccc(S(=O)(=O)N(C)CC(=O)NCC2CCCO2)cc1OC (centres undefined)	-4.5	-15.1	0.4	0.4	-7.7	13.8
COc1ccc(NC(=S)N2CCN(C(c3ccccc3)c3ccccc3)CC2)c(OC)c1	-8.3	46.3*	0.6	-14.4	21.7	-33.1
CCOc1ccc(C(=O)Nc2cc(-c3nc4ccccc4[nH]3)ccc2Cl)cc1[N+](=O)[O-]	25.8*	36.9*	6.9	1.4	-4.7	-13.2
O=C(NCCN1CCOCC1)c1ccc(Cl)c(S(=O)(=O)N2CCCCC2)c1	17.0	49.4*	0.0	-1.9	-29.7	-8.1
CCC(=O)N1CCN(c2ccnc3cc(Cl)ccc23)CC1	-11.1	-11.0	1.7	-4.3	14.6	3.6
O=C(CN1CCN(Cc2ccccc2Cl)CC1)N/N=C/C=C/c1ccccc1[N+](=O)[O-]	27.3*	15.6	1.0	-7.1	-12.5	-8.7
COc1cccc(/C=N/NC(=O)c2cc(-c3ccccn3)nc3ccccc23)c1O	-16.3	37.2*	4.3	-4.6	3.8	-11.3
CCOC(=O)c1ccc(NS(=O)(=O)c2c(C)[nH]c(C)c2C(=O)N2CCCCC2)cc1	-9.3	7.7	6.3	1.3	6.1	2.2
Cc1ccc(NC(=O)CN(C)C(=O)C(C)OC(=O)c2ccccc2NCCO)cc1 (centres undefined)	-2.2	-27.2	0.3	2.3	7.8	27.5*
CC1CC(C)CN(S(=O)(=O)c2ccc(C(=O)OCC(=O)Nc3ccccc3)cc2)C1 (centres undefined)	6.1	-4.0	0.4	-5.2	-11.0	2.4
CCC(=O)N1CCN(c2ccc(NC(=O)c3cc4ccccc4o3)cc2Cl)CC1	22.6	17.7*	10.0	1.6	-9.0	-19.9
Cc1c(OCC(=O)N2CCN(c3ccccc3)CC2)ccc2c3c(c(=O)oc12)CCCC3	25.1*	-6.6	1.8	-1.8	7.6	7.4
N#Cc1ccccc1S(=O)(=O)N1CCN(C(=O)CN(Cc2ccco2)Cc2cccs2)CC1	-4.6	-1.9	2.3	-5.4	-5.7	-6.5
Cc1ccc(NC(=O)COC(=O)CCC2CCCC2)c(Br)c1	-4.8	-4.9	-0.8	-1.5	4.8	9.6
SMILES	CHO-K1 Ca antag	CHRM1 antagonist	M1 ag parental	CHRM1 agonist	M1 PAM parental	CHRM1 PAM
CCN(CC)CCNC(=O)c1ccc(NC(=O)c2cn(-c3ccccc3)nc2-c2cccs2)cc1	-3.5	61.2*	2.5	-9.4	25.0	-27.8
C(=C\c1ccccc1)/CN1CCN(C(c2ccccc2)c2nnnn2C2CCCC2)CC1 (centres undefined)	-25.4	53.9*	1.9	-4.6	16.9	-22.8
COc1ccc(N=C2SCC(=O)N2CCc2ccc(OC)c(OC)c2)cc1	7.3	35.9	8.3	-1.3	-1.0	-15.1
c1cc2c(cc1C1CCCN1)OCCCO2 (centres undefined)	-4.5	28.1*	0.0	-2.6	12.9	-10.7
CCOC(=O)C1CCCN(C(=S)Nc2ccc(OC)cc2)C1 (centres undefined)	0.1	57.7*	9.8	56.8*	13.1	-16.9
COc1ccc(C2CC(c3ccc(C)cc3)=NN2C(=O)CCC(=O)O)cc1OC (centres undefined)	-13.9	-16.3	0.3	-1.6	15.1	4.1
O=C1c2ccccc2C(c2nnnn2Cc2ccccc2)N1C1CC1 (centres undefined)	-29.0	.	1.1	.	22.4	.
CN(c1ccccc1)S(=O)(=O)c1cccc(NC(=O)CSc2nncs2)c1	29.1*	31.2	13.3	0.6	-6.7	-12.3
Cc1ccc(C(=O)Nc2cc3[nH]c(=O)oc3cc2C)cc1	-17.7	-18.0	0.3	-3.3	4.5	10.6
COC(C[C@H]1O[C@H]1[C@@H](O)COCc1ccccc1)OC	1.8	39.2*	-0.3	-6.2	2.9	-12.6
O=C(Nc1ccc2c(c1)OCO2)c1cc(C2CCCCN2S(=O)(=O)Cc2ccccc2)on1 (centres undefined)	1.2	-4.3	0.7	-7.1	8.4	-10.1
Oc1ccccc1N1CCN(C(=S)NCCc2ccccc2)CC1	27.7*	13.1	2.6	-2.2	-15.8	-13.2
COc1ccc(C(=O)OCC(=O)NCc2ccccc2)c(OC)c1OC	-2.2	0.5	4.5	-5.2	12.6	3.6
C=CCn1c(SCC(=O)Nc2cc(C)on2)nnc1-c1ccncc1	-5.0	-11.3	0.2	-1.4	6.8	5.3
O=C(NC1CC2CCCC(C1)N2Cc1ccccc1)c1cccc(Cl)c1 (centres undefined)	-0.6	21.9	0.8	-7.1	-9.7	-14.5
Cc1ccc2nc(-c3ccc(F)cc3)c(Cc3cccc(Cl)c3)n2c1	32.0*	13.8	-0.6	-6.6	-9.2	-5.7
CCCNC(=O)Cn1c(=O)/c(=C\c2ccc(-c3ccc([N+](=O)[O-])cc3)o2)s/c1=C\C(=O)C(C)(C)C	23.0	36.7*	22.6*	21.9*	6.9	-9.0
